# Source: publication PMC7862700, “An all-to-all approach to the identification of sequence-specific readers for epigenetic DNA modifications on cytosine”
# Assays:
# Test in all cases: DAPPL (digital affinity profiling via proximity ligation, sequencing); 10 mM Tris-HCl pH 7.5, 50 mM NaCl, 1 mM DTT, 4% glycerol, room temperature, 30 min; GST-TFs on glutathione beads, 16-mer random dsDNA library, 0.1% formaldehyde crosslink after washing; high values mean tight binding
# FEV = target: T1, FEV (Homo sapiens, UniProt Q99581 1-238); settings: protein: recombinant; tags: N-terminal GST; dsDNA, one strand shown
# T1 sequence: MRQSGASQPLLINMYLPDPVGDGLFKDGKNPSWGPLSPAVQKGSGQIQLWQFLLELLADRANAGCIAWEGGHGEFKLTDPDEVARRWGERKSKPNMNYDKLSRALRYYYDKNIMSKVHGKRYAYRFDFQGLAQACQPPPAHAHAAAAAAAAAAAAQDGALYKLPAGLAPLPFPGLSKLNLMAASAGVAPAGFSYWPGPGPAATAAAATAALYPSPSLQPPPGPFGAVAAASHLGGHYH
# Summary of the method: (§1)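 In yeast, human transcription factors were expressed with a GST fusion, then pulled down on glutathione beads and given DNA barcodes. Pooled with a tag-only sample, they were exposed to 200 nmole of a 16-mer random double-stranded DNA library (Tris/NaCl/DTT/glycerol buffer, room temperature, 30 min), washed, crosslinked with 0.1% formaldehyde, proximity-ligated using BsaI/T4 ligase for 1 h at 37 °C, PCR-amplified and read on an Illumina NextSeq500. Each hexamer's frequency of reads for a factor, divided by the matching frequency for the tag-only sample, gives the binding signal.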
# ETV5 = ETV5 (Homo sapiens, UniProt P41161 1-510); settings: protein: recombinant; tags: N-terminal GST; dsDNA, one strand shown
# Sequence of ETV5 (P41161 whole entry): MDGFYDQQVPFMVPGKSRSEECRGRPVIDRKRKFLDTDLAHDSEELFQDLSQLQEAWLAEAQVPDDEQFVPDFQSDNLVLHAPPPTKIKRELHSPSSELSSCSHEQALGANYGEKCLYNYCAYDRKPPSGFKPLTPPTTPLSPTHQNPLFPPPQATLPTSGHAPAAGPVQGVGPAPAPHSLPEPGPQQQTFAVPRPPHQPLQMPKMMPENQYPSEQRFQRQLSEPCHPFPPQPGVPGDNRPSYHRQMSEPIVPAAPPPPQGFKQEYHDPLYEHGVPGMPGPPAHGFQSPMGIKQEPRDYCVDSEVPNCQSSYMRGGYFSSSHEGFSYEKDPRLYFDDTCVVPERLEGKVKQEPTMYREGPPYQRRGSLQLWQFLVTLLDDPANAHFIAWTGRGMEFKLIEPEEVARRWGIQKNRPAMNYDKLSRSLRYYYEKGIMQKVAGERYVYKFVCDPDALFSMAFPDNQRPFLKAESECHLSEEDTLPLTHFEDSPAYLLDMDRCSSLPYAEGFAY
# Summary of the method: as §1
# HSF1 = HSF1 (Homo sapiens, UniProt Q00613 1-529); settings: protein: recombinant; tags: N-terminal GST; chain copies: 3; dsDNA, one strand shown
# Sequence of HSF1 (Q00613 whole entry): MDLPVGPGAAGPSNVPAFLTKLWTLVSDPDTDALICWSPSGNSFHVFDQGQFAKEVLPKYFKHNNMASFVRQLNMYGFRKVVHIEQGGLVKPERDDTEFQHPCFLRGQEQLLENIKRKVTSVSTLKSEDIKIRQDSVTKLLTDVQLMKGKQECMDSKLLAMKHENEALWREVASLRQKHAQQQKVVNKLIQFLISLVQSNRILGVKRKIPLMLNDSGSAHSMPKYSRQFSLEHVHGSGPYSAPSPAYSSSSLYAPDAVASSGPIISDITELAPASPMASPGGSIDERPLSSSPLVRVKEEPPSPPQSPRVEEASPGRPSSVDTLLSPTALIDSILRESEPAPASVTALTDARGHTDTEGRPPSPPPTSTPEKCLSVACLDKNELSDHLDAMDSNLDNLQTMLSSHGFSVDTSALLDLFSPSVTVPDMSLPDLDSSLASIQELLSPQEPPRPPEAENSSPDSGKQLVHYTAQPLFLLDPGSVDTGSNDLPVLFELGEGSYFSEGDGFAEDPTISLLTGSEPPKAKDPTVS
# Summary of the method: as §1
# SPIC = target: T2, SPIC (Homo sapiens, UniProt Q8N5J4 1-248); settings: protein: recombinant; tags: N-terminal GST; dsDNA, one strand shown
# T2 sequence: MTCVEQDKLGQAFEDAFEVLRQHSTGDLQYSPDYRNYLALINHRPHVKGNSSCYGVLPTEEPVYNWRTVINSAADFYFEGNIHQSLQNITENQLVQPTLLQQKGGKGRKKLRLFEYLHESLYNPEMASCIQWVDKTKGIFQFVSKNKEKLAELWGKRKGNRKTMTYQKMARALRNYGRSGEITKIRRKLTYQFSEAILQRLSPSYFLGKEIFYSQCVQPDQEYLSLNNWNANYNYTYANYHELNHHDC
# Summary of the method: as §1
# ELF4 = ELF4 (Homo sapiens, UniProt Q99607 1-663); settings: protein: recombinant; tags: N-terminal GST; dsDNA, one strand shown
# Sequence of ELF4 (Q99607 whole entry): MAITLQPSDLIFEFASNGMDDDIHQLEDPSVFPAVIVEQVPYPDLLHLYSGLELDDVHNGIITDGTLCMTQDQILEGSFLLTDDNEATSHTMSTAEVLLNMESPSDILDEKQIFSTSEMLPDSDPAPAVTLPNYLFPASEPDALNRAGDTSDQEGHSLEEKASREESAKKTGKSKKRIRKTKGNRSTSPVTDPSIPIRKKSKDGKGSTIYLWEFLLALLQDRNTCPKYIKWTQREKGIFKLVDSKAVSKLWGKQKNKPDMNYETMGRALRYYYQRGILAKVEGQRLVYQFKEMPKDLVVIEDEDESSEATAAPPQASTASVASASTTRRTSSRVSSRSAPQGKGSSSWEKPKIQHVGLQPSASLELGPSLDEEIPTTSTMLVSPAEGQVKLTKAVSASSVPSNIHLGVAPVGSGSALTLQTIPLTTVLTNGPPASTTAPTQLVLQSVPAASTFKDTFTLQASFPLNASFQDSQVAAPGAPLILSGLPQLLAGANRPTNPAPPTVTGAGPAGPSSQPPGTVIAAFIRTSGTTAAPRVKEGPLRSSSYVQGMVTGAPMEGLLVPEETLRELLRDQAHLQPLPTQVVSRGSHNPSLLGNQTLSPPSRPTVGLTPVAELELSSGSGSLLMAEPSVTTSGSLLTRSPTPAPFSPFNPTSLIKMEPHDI
# Summary of the method: as §1
# ELK4 = target: T3, ELK4 (Homo sapiens, UniProt P28324-2 1-405); settings: protein: recombinant; tags: N-terminal GST; dsDNA, one strand shown
# T3 sequence: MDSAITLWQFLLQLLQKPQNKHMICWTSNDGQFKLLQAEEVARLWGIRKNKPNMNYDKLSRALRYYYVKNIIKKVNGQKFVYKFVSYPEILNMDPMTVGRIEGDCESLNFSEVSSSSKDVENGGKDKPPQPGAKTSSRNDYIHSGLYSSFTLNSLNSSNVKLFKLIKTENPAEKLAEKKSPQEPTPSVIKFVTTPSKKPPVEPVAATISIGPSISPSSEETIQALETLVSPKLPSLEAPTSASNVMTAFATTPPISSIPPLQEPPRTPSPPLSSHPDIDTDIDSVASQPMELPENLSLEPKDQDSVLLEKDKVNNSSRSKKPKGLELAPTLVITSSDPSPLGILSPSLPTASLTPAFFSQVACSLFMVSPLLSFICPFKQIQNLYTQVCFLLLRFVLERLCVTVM
# Summary of the method: as §1
# ETV2 = target: T4, ETV2 (Homo sapiens, UniProt O00321 1-342); settings: protein: recombinant; tags: N-terminal GST; dsDNA, one strand shown
# T4 sequence: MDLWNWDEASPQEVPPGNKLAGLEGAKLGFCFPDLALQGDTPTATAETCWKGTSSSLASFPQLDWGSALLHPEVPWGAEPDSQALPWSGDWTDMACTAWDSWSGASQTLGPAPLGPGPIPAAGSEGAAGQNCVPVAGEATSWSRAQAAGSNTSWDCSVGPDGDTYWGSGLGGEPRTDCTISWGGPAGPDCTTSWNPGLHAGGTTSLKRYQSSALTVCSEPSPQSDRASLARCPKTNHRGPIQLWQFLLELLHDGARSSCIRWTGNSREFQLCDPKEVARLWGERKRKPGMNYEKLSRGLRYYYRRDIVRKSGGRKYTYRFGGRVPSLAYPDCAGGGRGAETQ
# Summary of the method: as §1
# ELF3 = target: T5, ELF3 (Homo sapiens, UniProt P78545 1-371); settings: protein: recombinant; tags: N-terminal GST; dsDNA, one strand shown
# T5 sequence: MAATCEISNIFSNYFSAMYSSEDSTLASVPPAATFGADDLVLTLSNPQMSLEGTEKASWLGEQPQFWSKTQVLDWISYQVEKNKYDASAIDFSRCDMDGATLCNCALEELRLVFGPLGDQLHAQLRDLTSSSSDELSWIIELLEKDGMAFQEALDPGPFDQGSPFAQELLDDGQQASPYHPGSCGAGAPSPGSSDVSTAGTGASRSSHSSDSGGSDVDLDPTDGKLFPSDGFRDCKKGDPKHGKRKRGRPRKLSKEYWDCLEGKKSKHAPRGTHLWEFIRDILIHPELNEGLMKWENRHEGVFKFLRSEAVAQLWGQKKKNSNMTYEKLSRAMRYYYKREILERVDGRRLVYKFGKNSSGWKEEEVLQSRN
# Summary of the method: as §1
# ETV1 = ETV1 (Homo sapiens, UniProt P50549 1-477); settings: protein: recombinant; tags: N-terminal GST; dsDNA, one strand shown
# Sequence of ETV1 (P50549 whole entry): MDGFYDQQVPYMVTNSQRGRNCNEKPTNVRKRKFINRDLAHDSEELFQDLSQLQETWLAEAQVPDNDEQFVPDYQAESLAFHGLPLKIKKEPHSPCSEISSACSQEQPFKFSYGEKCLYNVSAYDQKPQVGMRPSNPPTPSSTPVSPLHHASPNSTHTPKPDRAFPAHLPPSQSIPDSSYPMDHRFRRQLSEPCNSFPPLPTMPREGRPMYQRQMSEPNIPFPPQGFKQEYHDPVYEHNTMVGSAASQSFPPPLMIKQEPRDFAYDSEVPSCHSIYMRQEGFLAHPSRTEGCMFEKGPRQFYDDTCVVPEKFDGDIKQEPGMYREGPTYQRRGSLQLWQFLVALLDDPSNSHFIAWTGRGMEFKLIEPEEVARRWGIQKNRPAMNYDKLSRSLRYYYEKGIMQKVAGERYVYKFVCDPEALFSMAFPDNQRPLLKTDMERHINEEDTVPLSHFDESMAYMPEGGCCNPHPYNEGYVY
# Summary of the method: as §1
# ERF = target: T6, ERF (Homo sapiens, UniProt P50548 1-548); settings: protein: recombinant; tags: N-terminal GST; dsDNA, one strand shown
# T6 sequence: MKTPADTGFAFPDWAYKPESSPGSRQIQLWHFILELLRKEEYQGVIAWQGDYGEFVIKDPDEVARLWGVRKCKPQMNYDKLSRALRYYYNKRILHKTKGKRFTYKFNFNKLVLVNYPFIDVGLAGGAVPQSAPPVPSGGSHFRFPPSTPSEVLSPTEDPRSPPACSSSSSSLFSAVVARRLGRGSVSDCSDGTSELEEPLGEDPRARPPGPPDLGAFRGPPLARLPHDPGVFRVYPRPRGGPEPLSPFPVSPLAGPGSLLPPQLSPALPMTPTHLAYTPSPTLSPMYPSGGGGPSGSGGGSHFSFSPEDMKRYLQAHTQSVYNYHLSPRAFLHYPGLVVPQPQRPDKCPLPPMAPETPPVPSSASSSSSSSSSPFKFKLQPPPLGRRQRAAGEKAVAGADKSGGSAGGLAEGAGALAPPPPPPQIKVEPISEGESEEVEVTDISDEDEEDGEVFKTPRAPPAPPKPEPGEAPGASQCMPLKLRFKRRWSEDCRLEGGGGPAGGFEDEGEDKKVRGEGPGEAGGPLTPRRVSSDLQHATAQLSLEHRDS
# Summary of the method: as §1
# ETV3L = target: T7, ETV3L (Homo sapiens, UniProt Q6ZN32 1-361); settings: protein: recombinant; tags: N-terminal GST; dsDNA, one strand shown
# T7 sequence: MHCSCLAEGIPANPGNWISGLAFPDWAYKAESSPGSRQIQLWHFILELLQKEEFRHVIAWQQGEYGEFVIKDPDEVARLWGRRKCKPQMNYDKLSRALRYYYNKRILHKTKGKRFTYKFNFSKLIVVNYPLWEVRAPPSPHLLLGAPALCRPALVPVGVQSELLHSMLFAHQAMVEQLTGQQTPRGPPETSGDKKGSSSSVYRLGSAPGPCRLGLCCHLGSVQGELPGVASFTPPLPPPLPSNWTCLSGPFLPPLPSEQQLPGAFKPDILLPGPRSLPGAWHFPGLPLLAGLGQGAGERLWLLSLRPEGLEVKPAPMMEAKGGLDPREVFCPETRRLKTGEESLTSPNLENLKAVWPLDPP
# Summary of the method: as §1
# ETS2 = target: T8, ETS2 (Homo sapiens, UniProt P15036 1-469); settings: protein: recombinant; tags: N-terminal GST; dsDNA, one strand shown
# T8 sequence: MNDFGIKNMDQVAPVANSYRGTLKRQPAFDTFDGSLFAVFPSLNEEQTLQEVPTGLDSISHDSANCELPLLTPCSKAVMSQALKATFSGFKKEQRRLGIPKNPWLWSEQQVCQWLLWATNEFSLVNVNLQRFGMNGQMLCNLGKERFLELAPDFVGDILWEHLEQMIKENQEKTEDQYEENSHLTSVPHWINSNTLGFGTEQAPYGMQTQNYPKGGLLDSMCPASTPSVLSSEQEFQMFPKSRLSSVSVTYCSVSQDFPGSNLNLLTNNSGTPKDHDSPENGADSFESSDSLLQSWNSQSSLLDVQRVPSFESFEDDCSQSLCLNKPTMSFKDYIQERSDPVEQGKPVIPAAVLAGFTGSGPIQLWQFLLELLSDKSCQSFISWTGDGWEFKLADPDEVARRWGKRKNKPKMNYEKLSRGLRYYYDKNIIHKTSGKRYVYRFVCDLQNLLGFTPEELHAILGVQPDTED
# Summary of the method: as §1
# SPDEF = target: T9, SPDEF (Homo sapiens, UniProt O95238 1-335); settings: protein: recombinant; tags: N-terminal GST; dsDNA, one strand shown
# T9 sequence: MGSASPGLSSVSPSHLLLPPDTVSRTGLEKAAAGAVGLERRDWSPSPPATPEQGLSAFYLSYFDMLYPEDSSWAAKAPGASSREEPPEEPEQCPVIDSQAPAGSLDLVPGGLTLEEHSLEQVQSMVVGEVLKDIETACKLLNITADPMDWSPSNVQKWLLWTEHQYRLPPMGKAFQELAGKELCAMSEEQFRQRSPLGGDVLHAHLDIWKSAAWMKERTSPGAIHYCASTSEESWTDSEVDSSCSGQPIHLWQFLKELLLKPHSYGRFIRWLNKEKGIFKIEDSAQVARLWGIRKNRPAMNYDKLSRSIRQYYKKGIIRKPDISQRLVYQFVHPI
# Summary of the method: as §1
# ETV7 = target: T10, ETV7 (Homo sapiens, UniProt Q9Y603 1-341); settings: protein: recombinant; tags: N-terminal GST; dsDNA, one strand shown
# T10 sequence: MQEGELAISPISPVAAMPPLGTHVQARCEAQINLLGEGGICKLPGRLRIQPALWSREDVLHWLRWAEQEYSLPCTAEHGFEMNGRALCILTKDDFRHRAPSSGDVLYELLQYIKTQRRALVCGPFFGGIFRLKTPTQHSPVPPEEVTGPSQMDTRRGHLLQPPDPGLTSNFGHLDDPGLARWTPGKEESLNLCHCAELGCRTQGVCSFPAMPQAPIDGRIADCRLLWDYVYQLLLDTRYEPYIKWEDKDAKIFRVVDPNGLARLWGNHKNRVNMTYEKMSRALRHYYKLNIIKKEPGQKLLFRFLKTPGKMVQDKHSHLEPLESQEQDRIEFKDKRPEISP
# Summary of the method: as §1
# ELF5 = target: T11, ELF5 (Homo sapiens, UniProt Q9UKW6-2 1-255); settings: protein: recombinant; tags: N-terminal GST; dsDNA, one strand shown
# T11 sequence: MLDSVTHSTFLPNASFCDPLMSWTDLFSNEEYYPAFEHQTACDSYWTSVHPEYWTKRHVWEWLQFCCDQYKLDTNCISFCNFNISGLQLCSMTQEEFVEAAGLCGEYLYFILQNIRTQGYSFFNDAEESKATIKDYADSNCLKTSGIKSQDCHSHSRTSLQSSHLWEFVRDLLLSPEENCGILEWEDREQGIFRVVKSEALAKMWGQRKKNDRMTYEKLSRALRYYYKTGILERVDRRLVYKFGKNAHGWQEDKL
# Summary of the method: as §1
# ETV3 = target: T12, ETV3 (Homo sapiens, UniProt P41162-2 1-143); settings: protein: recombinant; tags: N-terminal GST; dsDNA, one strand shown
# T12 sequence: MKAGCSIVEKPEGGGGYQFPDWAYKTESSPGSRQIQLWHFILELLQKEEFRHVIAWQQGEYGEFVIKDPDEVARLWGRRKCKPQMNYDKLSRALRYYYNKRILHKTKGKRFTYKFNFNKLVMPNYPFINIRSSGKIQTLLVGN
# Summary of the method: as §1
# ETV6 = ETV6 (Homo sapiens, UniProt P41212 1-452); settings: protein: recombinant; tags: N-terminal GST; dsDNA, one strand shown
# Sequence of ETV6 (P41212 whole entry): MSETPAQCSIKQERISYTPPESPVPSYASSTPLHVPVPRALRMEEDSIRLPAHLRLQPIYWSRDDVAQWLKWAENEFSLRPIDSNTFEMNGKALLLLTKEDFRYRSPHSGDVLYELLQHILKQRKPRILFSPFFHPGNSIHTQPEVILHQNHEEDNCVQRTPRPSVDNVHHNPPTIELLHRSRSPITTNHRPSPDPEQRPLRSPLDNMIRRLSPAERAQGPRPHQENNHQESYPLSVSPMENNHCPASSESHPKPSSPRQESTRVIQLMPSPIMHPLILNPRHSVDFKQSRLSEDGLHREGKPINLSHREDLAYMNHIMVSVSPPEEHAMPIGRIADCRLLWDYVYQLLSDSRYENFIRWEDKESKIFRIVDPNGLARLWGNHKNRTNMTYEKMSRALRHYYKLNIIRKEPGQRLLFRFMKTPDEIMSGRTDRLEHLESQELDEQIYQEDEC
# Summary of the method: as §1
sequence,measurement,setting,value
GGTTCC,binding signal,FEV,"1.68 fold enrichment (6-mer frequency, TF over GST control)"
same,binding signal,ETV5,"1.57 fold enrichment (6-mer frequency, TF over GST control)"
same,binding signal,HSF1,"1.13 fold enrichment (6-mer frequency, TF over GST control)"
same,binding signal,SPIC,"1.38 fold enrichment (6-mer frequency, TF over GST control)"
same,binding signal,ELF4,"1.44 fold enrichment (6-mer frequency, TF over GST control)"
same,binding signal,ELK4,"1.38 fold enrichment (6-mer frequency, TF over GST control)"
same,binding signal,ETV2,"1.32 fold enrichment (6-mer frequency, TF over GST control)"
same,binding signal,ELF3,"1.7 fold enrichment (6-mer frequency, TF over GST control)"
same,binding signal,ETV1,"1.63 fold enrichment (6-mer frequency, TF over GST control)"
same,binding signal,ERF,"1.35 fold enrichment (6-mer frequency, TF over GST control)"
same,binding signal,ETV3L,"1.46 fold enrichment (6-mer frequency, TF over GST control)"
same,binding signal,ETS2,"1.59 fold enrichment (6-mer frequency, TF over GST control)"
same,binding signal,SPDEF,"1.84 fold enrichment (6-mer frequency, TF over GST control)"
same,binding signal,ETV7,"1.47 fold enrichment (6-mer frequency, TF over GST control)"
same,binding signal,ELF5,"1.75 fold enrichment (6-mer frequency, TF over GST control)"
same,binding signal,ETV3,"1.71 fold enrichment (6-mer frequency, TF over GST control)"
same,binding signal,ETV6,"1.55 fold enrichment (6-mer frequency, TF over GST control)"
